Shiga toxin inh: inhibitors of Shiga toxin in Vero cells; inhibition, % at 38.7 µM; AID 2315; 9.2% of 290,000 active; Vero cells, Shiga toxin protein synthesis inhibition reporter; in the data active means inhibition mostly above about 28%, no sharp cut-off; inactive means mostly below about 43%; further: 0% is about no effect
Pf growth 48h: inhibits P. falciparum growth in the first generation, 48 h | P. falciparum luciferase growth in erythrocytes, 48 h | Potency, µM (series often up to 28.7 µM), inactives show at the highest dose activity change, negative = inhibition, hits mostly inhibitors | 5.9% of 310,000 active; further: potency means the concentration at half of the fitted maximal effect; on the % scale 0 is the no-effect control and ±100 the full control effect
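In quantitative HTS format, infected erythrocytes bearing luciferase-reporter parasites were treated for a single generation at 37 C. Luminescence after adding detection reagent served as the growth measure.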
Cycloheximide cs: counter-screen hit for Shiga toxin inhibitors, cycloheximide | max response, % | cell reporter, cycloheximide protein synthesis inhibition counterscreen | 12% of 300,000 active; in the data active means max response mostly above about 13%, no sharp cut-off; inactive means mostly below about 14%; further: read at 38.3 µM for the half of the compounds with a filed dose; 0% is about no effect
HCMV antiviral: blocks human cytomegalovirus replication; 4.5% of 410,000 active; activity change, negative = inhibition, % at 57.5 µM; AID 1259415; HFF cells, HCMV-luciferase reporter, 72 h; active compounds read low; in the data active means activity change below about -60%; inconclusive means no clear call, values can overlap the other calls; inactive means above about -39%; further: on the % scale 0 is the no-effect control and ±100 the full control effect
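Two compound doses tested in HFFs infected with HCMV-luciferase, MOI 1 PFU/cell, 72 h at 37C. Lysate luminescence read with OneGlo; data normalized against buffer-only and 10uM Salinomycin inhibitor controls.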
Pf growth 96h: P. falciparum growth inhibition at 96 hours; P. falciparum luciferase reporter growth, 96 h; Potency, µM (titrated, usually from 28.7 µM), inactives show at the top dose activity change, negative = inhibition, hits mostly inhibitors; 6.9% of 320,000 active; AID 504834; further: potency means the concentration at half of the fitted maximal effect; on the % scale 0 is the no-effect control and ±100 the full control effect
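Compounds incubated with erythrocytes infected by luciferase-expressing P. falciparum (2% hematocrit, 0.05% parasitemia final) for 96 hours, 37 C in 5% CO2. Growth inhibition scored as decreased luciferase luminescence.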
* hit, by the source's call; ? = inconclusive; . = not tested or not shown; + = active, no number. The list is not random: actives were taken first. Their share in the collection is about 20%. Unless noted, the call rests on the fitted dose curve; in most records, active means well fitted inhibition curve with a large enough effect; inconclusive means small, poorly fitted or top-dose-only effect, or another doubt; inactive means no such curve, though single readings can be large or run the other way.

SMILES | Shiga toxin inh | Pf growth 48h | Cycloheximide cs | HCMV antiviral | Pf growth 96h
CCOc1ccc(NC(=NCc2ccc3c(c2)OCO3)SC2CC(=O)N(c3ccc(C(=O)O)cc3)C2=O)cc1 (stereo not given) | -3 | ? | 0 | ? | 9.3µM*
COc1cccc(-c2nnc(-c3ccccc3[N+](=O)[O-])o2)c1 | 93* | 99% | 41* | 102 | 73%
COc1ccc(/C(N)=N/OC(=O)c2c(-c3ccccc3Cl)noc2C)cc1OC | 9 | ? | 25 | -79* | -7%
O=C(Nc1ncccc1O)c1ccc2c(c1)OCCO2 | . | ? | . | 1 | ?
CCOC(=O)c1ccc(Nc2nc(N3CCOCC3)nc(N3CCOCC3)n2)cc1 | -2 | ? | -4 | -36 | ?
O=C(Nc1c2c(nn1-c1ccc(F)cc1)CS(=O)(=O)C2)c1ccc(Br)o1 | -7 | 12µM* | -4 | -10 | ?
CC(=O)Nc1ccccc1NS(=O)(=O)c1ccccc1NO | 3 | . | -1 | . | .
O=C(Cn1c2ccccc2c(=O)c2cc([N+](=O)[O-])ccc21)Nc1ccccc1Cl | 19 | ? | 9 | -6 | 9.3µM*
O=C(NN(C(=O)C1CC1)c1nc2ccccc2s1)C1CC1 | 60* | 27% | 46* | -3 | 4.1µM*
C=CCNC(=S)/N=c1/ccccn1C | -7 | 4% | 1 | -98* | ?
CCOc1ccc(-c2cn(-c3ccc(OC)cc3)c(SC)n2)cc1 | 113* | 168% | 68* | -27 | ?
O=C(O)C1CCCCC1C(=O)Nc1ccc(Cl)cc1Cl (stereo not given) | -3 | 5% | 11 | 21 | 0%
CC(C)(C)c1csc(SCC(=O)Nc2ccc(Cl)cn2)n1 | 15 | 12µM* | 0 | -35 | ?
CCOc1ccc2nc(-c3ccccc3)[nH]c2c1 | 71* | 32% | 35* | 76 | 1%
COC(=O)C[C@@H]1C=C[C@H](NS(=O)(=O)c2cccc(F)c2)[C@@H](CO)O1 | . | . | . | -8 | .
COc1cccc(/C=N/NC(=O)C(=O)N2CCCC2)c1O | + | ? | 61* | 21 | 30%
CCc1ccc2c(c1)c1nnc(NN)nc1n2CC | -8 | ? | -3 | -9 | ?
NC1=NC2(CCCC2)N=C(Nc2ccccc2)N1 | -9 | ? | -4 | ? | 1.5µM*
O=C(COC(=O)C1CC2C=CC1C2)Nc1ccccc1[N+](=O)[O-] (stereo not given) | . | . | . | 1 | .
Fc1ccccc1C1CC(c2ccco2)=Nc2ccccc2S1 (stereo not given) | 104* | 52% | 49* | 12 | 0%
CCCCc1nc2cc(C(=O)N3CCN(c4nc(C)cnc4C)CC3)ccc2o1 | 70* | -27% | 47* | 0 | 1%
Clc1ccccc1C1=Nn2c(nnc2-c2ccncc2)SC1 | -26 | ? | -5 | -76* | ?
CCOCCCn1c(SCC(=O)NCc2ccco2)nc2c(sc3ccccc32)c1=O | 46 | . | 32* | -27 | ?
Cc1cc(C)cc(NC(=O)COC(=O)Cc2ccccc2F)c1 | . | 17% | . | -16 | -9%
COCCN1C(=O)CSCC1(C)C(=O)NCc1ccccc1 (stereo not given) | . | . | . | 28 | .
SMILES | Shiga toxin inh | Pf growth 48h | Cycloheximide cs | HCMV antiviral | Pf growth 96h
CCn1cc(C(=O)O)c(=O)c2cc(F)c(N3CCN(C(=S)NC(=O)c4ccccc4)CC3)cc21 | 23 | ? | 1 | -35 | ?
O=C(Nc1ccc2c(c1)OCO2)c1cccc(S(=O)(=O)N2CCCC2)c1 | 41* | 15% | 24* | 18 | .
CCOC(=O)N1CCN(C(=O)c2ccc(C#CC3(O)CCCCC3)cc2)CC1 | 41* | -13% | 31* | 30 | .
C=CCn1c(=O)c2c(nc3n2CCCN3CCc2ccccc2)n(C)c1=O | -4 | -11% | 0 | -26 | ?
COc1ccc(C(CCN2CCN(c3ccccc3)CC2)c2c(OC)cc(OC)c3c(-c4ccccc4)cc(=O)oc23)cc1 (stereo not given) | 1 | 3.3µM* | 12 | -29 | 4.7µM*
COc1ccccc1C(c1nnnn1C(C)C)N1CCN(C(=O)c2ccco2)CC1 (stereo not given) | 19 | -22% | -5 | -13 | ?
CCOc1ccc(C2=Nn3c(nnc3-c3ccccc3)SC2)cc1Cl | -11 | 8% | -3 | -102* | .
O=C(O)c1ccc(-n2nnc3ccccc32)c([N+](=O)[O-])c1 | -8 | 19% | -2 | 11 | 1%
C=CCn1c(-c2cccs2)nc2ccccc21 | 23* | 9% | 16* | -26 | 4%
COc1ccc(C(=O)/C=C2/C(=O)Nc3ccccc32)cc1 | 58* | 25% | 21* | -13 | 24%

Bioassay records: PubChem, National Center for Advancing Translational Sciences (NCATS)
